Results reported in PubChem BioAssay.
Records with an inconclusive call do not appear. The source made the active and inactive calls. Rule as the data show it, unless noted: active = inhibition above about 80%; inactive = the rest.

How the values were obtained:
[1] = biological target: 6-phosphogluconate dehydrogenase, decarboxylating (Homo sapiens) (UniProt P52209); assay: 6PGD enzyme inhibitors, primary screen, biochemical, human, recombinant enzyme, NADPH absorbance (AID 1159550;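 active = at least 20% inhibition of 6-phosphogluconate dehydrogenase activity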); conditions: recombinant 6PGD, NADPH absorbance 341 nm; at 10 µM; stronger effect = higher value
[2] = sensitizers of A549 cells to miR-34 induction, primary screen, imaging, A549 dox-inducible miR-34, nuclei and caspase counts (AID 1347080;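 active = compounds whose cell count with miR-34 switched on is under 0.7 times the count with it off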); conditions: A549 miR-34 inducible, Hoechst nuclei count, 48 h
[3] = biological target: Mitogen-activated protein kinase 7 (Homo sapiens) (UniProt Q13164); assay: ERK5 transactivation activators in reporter cells, primary screen, cell-based, HTS (AID 1508626;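 active = luciferase signal above three times the same-plate solvent-only control wells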;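 also: luciferase driven by Gal4-ERK5 fusion binding five Gal4 sites before minimal TATA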); conditions: HeLa Gal4-ERK5 transactivation, 18 h, at 5 µM, stronger effect = higher value
[4] = viability rescue of complex I mutant cybrids, primary screen, cell-based, galactose medium, ATP luminescence (AID 1645843;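 active = z-score of at least 1.8 in each of two replicates, scored against plate mean and spread of sample wells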;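 also: positive z means more ATP and so rescue of galactose-driven cybrid death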); conditions: complex I mutant cybrid cells, 72 h, stronger effect = higher value
[5] = liver-stage malaria parasite growth inhibition, primary screen, cell-based, HepG2, luciferase luminescence, HepG2 viability (AID 624349; in the data active = parasite load remaining mostly below about 12%, no sharp cut-off; inactive = mostly above about 10%;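 also: 100% = mean of DMSO negative control wells on the same plate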); conditions: P. berghei liver stage in HepG2, luciferase luminescence, concentration not given here; parasite load remaining: stronger effect = lower value; viability: measured here: HepG2 viability without parasites
[6] = growth inhibition of DIPG glioma cells, dose response, cell-based, SU-DIPG-XIII, MIPE4.0, CellTiter-Glo, qHTS (AID 1347061; cut-off not given, nearly all actives have AC50 up to about 37 µM;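 also: cells exposed to compound for 48 hours before readout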); conditions: SU-DIPG-XIII viability, CellTiter-Glo ATP luminescence
[7] = growth inhibition of DIPG glioma cells, dose response, cell-based, JHH-DIPG-1, MIPE4.0, CellTiter-Glo, qHTS (AID 1347062; cut-off not given, nearly all actives have AC50 up to about 27 µM); conditions: JHH-DIPG-1 viability, CellTiter-Glo ATP luminescence
[8] = survival rescue of mitochondrial mutant cells in low glucose, primary screen, MELAS cybrids, Rieske KO mouse fibroblasts, CellTiter-Glo (AID 1508586;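 active = mean z-score across replicates of 1.96 or higher in either the MELAS or the Rieske mutant cell line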;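 also: z relative to plate mean and SD of compound and empty wells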)
[9] = biological target: NAD(+) hydrolase SARM1 (Homo sapiens) (UniProt Q6SZW1); assay: SARM1 TIR NADase inhibitors, cell lysate, NAD-Glo luminescence (AID 1508614;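 active = compound whose remaining NAD level is above about 45 nM, limit read from the data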;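 also: higher remaining NAD means stronger inhibition of SARM1 NADase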); conditions: SAM-TIR HEK293T lysate NADase, at 1 µM, stronger effect = higher value
[10] = LFS_MB_P medulloblastoma growth inhibition, cell-based, chromothripsis tumors, cisplatin or BGB combos (AID 1671449); conditions: LFS_MB_P medulloblastoma cells;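 also: cells exposed for 96 hours; 0% = vehicle DMSO and 100% = killing by high DMSO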
[11] = HDN33 neuroblastoma growth inhibition, cell-based, chromothripsis tumors, cisplatin or BGB combos (AID 1671450); conditions: HDN33 neuroblastoma cells, stronger effect = higher value;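 also: cells exposed to compound for four days; 0% = vehicle DMSO and 100% = cell killing by high DMSO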
[12] = ICB984 medulloblastoma cell growth inhibition, synergistic combos for chromothripsis tumors, cisplatin or BGB combos (AID 1671451; call rule not given here;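 also: cells exposed for 96 hours before readout; 0% = vehicle DMSO and 100% = killing by high DMSO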); conditions: ICB984 medulloblastoma cells, drug combinations, stronger effect = higher value
[13] = LFS_MB_1R medulloblastoma cell growth inhibition, synergistic combos for chromothripsis tumors, cisplatin or BGB combos (AID 1671452); conditions: LFS_MB_1R medulloblastoma cells, stronger effect = higher value;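 also: cells exposed for 96 hours before readout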
[14] = HTB85 osteosarcoma cell growth inhibition, synergistic combos for chromothripsis tumors, BGB or cisplatin IC20 combos (AID 1671453); conditions: HTB85 osteosarcoma cells, drug combinations, stronger effect = higher value;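 also: cells exposed for 96 hours before readout; 0% = vehicle DMSO and 100% = high DMSO killing control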
[15] = MDA-MB-436 breast carcinoma cell growth inhibition, synergistic combos for chromothripsis tumors, BGB or cisplatin combos (AID 1671458; call rule not given here;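 also: cells exposed for 96 hours; 0% = vehicle DMSO and 100% = killing by high DMSO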); conditions: MDA-MB-436 breast carcinoma growth inhibition, drug combinations, stronger effect = higher value
[16] = growth inhibition of BT084 medulloblastoma cells, cell-based, ICGC_MB145, cisplatin and BGB IC40 combos (AID 1671461); conditions: drug combinations, stronger effect = higher value;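 also: cells exposed to drugs for 96 hours; 0% = vehicle DMSO and 100% = high DMSO full killing control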
[17] = growth inhibition of RCMB18 medulloblastoma cells, cell-based, cisplatin and BGB IC40 combos (AID 1671462); conditions: stronger effect = higher value;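 also: cells exposed to compound for four days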
[18] = growth inhibition of CRL1545 osteosarcoma cells, cell-based, cisplatin and BGB IC20 combos (AID 1671464); conditions: stronger effect = higher value;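 also: cells exposed to compound for 96 hours before readout; 0% = vehicle DMSO and 100% = high DMSO killing control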
[19] = stronger effect = lower value, cell number ratio, induced over uninduced
[20] = measured here: relative caspase fold change +Dox/-Dox
[21] = measured here: total cells with miR-34 induction, stronger effect = lower value
[22] = measured here: total cells without miR-34 induction
[23] = measured here: combination with BGB IC40, at 0.05 µM
[24] = measured here: with BGB IC20 combination, at 0.5 µM
[25] = measured here: with cisplatin IC20 combination, at 0.5 µM
[26] = measured here: combination with cisplatin, at 0.5 µM

Chain of 6-phosphogluconate dehydrogenase, decarboxylating (Homo sapiens) (P52209 whole entry, looked up): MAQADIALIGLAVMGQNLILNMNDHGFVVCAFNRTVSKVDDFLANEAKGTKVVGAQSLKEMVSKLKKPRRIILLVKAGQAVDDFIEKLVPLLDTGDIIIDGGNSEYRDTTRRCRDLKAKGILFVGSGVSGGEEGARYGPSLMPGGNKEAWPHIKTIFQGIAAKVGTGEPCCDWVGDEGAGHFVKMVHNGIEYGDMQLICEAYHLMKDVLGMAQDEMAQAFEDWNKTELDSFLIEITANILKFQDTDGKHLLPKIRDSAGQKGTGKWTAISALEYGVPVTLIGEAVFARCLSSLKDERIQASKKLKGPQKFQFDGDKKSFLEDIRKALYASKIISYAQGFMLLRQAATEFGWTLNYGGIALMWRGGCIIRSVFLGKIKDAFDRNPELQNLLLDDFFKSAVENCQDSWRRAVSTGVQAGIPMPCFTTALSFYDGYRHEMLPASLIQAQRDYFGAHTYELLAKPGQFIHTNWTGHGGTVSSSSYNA
Chain of Mitogen-activated protein kinase 7 (Homo sapiens) (Q13164 whole entry, looked up, the tested form may be a part): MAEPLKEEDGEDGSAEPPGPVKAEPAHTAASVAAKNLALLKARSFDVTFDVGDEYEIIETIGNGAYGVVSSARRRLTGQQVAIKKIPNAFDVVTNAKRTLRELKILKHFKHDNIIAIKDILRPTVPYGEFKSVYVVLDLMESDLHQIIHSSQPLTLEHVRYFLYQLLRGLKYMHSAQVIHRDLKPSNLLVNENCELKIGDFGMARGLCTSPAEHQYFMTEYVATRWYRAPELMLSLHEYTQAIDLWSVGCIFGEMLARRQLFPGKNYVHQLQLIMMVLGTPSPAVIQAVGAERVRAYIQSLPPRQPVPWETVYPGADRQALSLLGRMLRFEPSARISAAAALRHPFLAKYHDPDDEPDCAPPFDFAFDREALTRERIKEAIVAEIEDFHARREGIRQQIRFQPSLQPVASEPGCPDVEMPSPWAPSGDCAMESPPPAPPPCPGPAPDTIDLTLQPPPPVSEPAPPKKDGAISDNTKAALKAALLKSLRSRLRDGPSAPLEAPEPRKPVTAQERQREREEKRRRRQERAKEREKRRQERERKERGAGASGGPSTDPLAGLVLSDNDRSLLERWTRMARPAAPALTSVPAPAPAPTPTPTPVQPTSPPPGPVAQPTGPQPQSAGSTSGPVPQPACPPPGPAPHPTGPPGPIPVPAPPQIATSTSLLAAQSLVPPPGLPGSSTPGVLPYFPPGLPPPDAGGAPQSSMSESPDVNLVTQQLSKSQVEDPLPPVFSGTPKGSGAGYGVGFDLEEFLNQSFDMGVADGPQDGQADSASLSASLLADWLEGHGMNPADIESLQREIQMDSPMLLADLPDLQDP
Chain of NAD(+) hydrolase SARM1 (Homo sapiens) (Q6SZW1 whole entry, looked up): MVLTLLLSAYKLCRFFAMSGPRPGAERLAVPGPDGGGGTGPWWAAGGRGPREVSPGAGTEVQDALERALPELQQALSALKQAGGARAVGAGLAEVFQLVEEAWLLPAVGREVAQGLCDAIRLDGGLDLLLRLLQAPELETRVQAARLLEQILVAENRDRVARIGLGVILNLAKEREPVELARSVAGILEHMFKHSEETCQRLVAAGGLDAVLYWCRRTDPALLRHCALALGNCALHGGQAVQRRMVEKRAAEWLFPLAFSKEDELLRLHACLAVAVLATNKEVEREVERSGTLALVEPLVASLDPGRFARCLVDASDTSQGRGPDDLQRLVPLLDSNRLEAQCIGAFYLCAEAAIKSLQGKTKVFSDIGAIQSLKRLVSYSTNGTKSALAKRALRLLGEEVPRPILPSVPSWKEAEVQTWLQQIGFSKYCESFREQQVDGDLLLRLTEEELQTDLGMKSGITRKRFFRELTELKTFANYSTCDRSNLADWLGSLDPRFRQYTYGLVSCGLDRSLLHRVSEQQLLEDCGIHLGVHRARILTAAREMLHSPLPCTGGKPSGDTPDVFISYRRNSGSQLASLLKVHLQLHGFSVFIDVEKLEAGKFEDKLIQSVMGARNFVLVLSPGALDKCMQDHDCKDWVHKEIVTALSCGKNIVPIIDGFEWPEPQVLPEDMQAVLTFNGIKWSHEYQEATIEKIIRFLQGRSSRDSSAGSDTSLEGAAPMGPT

Question: Which results are given for O=C(O)c1c2ccccc2cc2ccccc12?
Answer: inhibition [1]: -1.37% (inactive); fold change [2, 19]: 0.92 (inactive); fold change [2, 20]: 0.787; cell count [2, 21]: 9100; cell count [2, 22]: 9890; luciferase signal [3]: 56 AU (inactive); z-score [4]: 0.475 (inactive)

Question: Which results are given for N=c1ccn2c(n1)O[C@H]1[C@H](O)[C@@H](CO)O[C@H]12?
Answer: parasite load remaining [5]: 29.5% (inactive); viability [5]: 73.5%; inhibition [1]: -4.99% (inactive); outcome [6]: inactive; outcome [7]: inactive; fold change [2, 19]: 1.14 (inactive); fold change [2, 20]: 1; cell count [2, 21]: 3040; cell count [2, 22]: 2660; z-score ([8]; MELAS cybrid survival, CellTiter-Glo 48 h, stronger effect = higher value): -0.885 (inactive); z-score ([8]; Rieske KO mouse fibroblast survival, CellTiter-Glo 72 h): -0.24; remaining NAD [9]: 10 nM (inactive); luciferase signal [3]: 44 AU (inactive); z-score [4]: -1.8 (inactive); inhibition ([10]; at 0.5 µM, stronger effect = higher value): -28.5% (inactive); inhibition ([10]; measured here: combination with BGB IC20, at 0.005 µM): -22.6%; inhibition ([10]; measured here: combination with BGB IC40, at 0.005 µM): -23.7%; inhibition [10, 23]: -32.2%; inhibition ([10]; measured here: combination with cisplatin, at 0.5 µM, stronger effect = higher value): -58.3%; inhibition ([10]; measured here: combination with cisplatin, at 5 µM, stronger effect = higher value): 86.6%; inhibition ([11]; BGB combo, at 5 µM): 85.1%; inhibition ([11]; at 0.5 µM): 76.6% (inactive); inhibition ([11]; cisplatin combo, at 5 µM): 80.9%; inhibition [11, 24]: 82.4%; inhibition [11, 25]: 69.1%; inhibition ([11]; single agent, at 5 µM): 81.4%; inhibition ([12]; BGB IC20 combo, at 0.005 µM): -16.9%; inhibition ([12]; BGB IC40 combo, at 0.005 µM): -39.5%; inhibition ([12]; BGB IC40 combo, at 0.05 µM): -9.88%; inhibition ([12]; at 0.5 µM): -19.6% (inactive); inhibition ([12]; cisplatin combo, at 0.05 µM): -12.9%; inhibition ([12]; cisplatin combo, at 0.5 µM): -20.7%; inhibition ([12]; cisplatin combo, at 5 µM): -55.6%; inhibition ([12]; measured here: 5 uM single agent, at 5 µM): -6.48%; inhibition ([13]; at 0.5 µM): -7.06% (inactive); inhibition [13, 23]: -18.8%; inhibition [13, 26]: 43.5%; inhibition ([13]; measured here: combination with cisplatin, at 5 µM): 68.2%; inhibition ([14]; at 0.5 µM): 32.7% (inactive); inhibition ([14]; measured here: with BGB IC20, at 0.5 µM): 1.49%; inhibition ([14]; measured here: with BGB IC20, at 5 µM): 23.6%; inhibition ([14]; measured here: with cisplatin IC20, at 0.5 µM): 44.8%; inhibition ([14]; measured here: with cisplatin IC20, at 5 µM): 50.9%; inhibition ([14]; single agent, at 5 µM): 64.3%; inhibition ([15]; at 0.5 µM): 14% (inactive); inhibition ([15]; measured here: BGB combination, at 0.5 µM): 5.47%; inhibition ([15]; measured here: BGB combination, at 5 µM): 33.7%; inhibition ([15]; measured here: cisplatin combination, at 0.5 µM): 0.616%; inhibition ([15]; measured here: cisplatin combination, at 5 µM): 57.3%; inhibition ([16]; at 0.5 µM): -29.7% (inactive); inhibition ([16]; cisplatin combination, at 0.5 µM): 2.2%; inhibition ([16]; cisplatin combination, at 5 µM): 58.5%; inhibition ([16]; measured here: BGB IC40 combination 0.05 uM, at 0.05 µM): -14%; inhibition ([16]; single agent, at 5 µM): -28.9%; inhibition ([17]; at 0.5 µM): -18% (inactive); inhibition ([17]; cisplatin combo, at 5 µM): 61%; inhibition ([17]; measured here: BGB IC40 combination, at 0.05 µM): -21.5%; inhibition [17, 26]: 11.8%; inhibition ([17]; single agent, at 5 µM): -26.3%; inhibition ([18]; at 0.5 µM): -32.9% (inactive); inhibition [18, 24]: -44.9%; inhibition [18, 25]: -29.7%; inhibition ([18]; single agent, at 0.05 µM): -73.2%; inhibition ([18]; single agent, at 5 µM): 23.2%
